PubChem BioAssay (EPA / NIEHS)
Inconclusive results are not listed. Activity calls are given as the source filed them. The calls were made as follows: active = hit-call score of the fitted dose curve at least 0.9, where 1 is the maximum; inconclusive = response in the unintended direction; inactive = score below 0.9.

Assays:
[1] = target: Cellular tumor antigen p53 (Homo sapiens) (UniProt P04637); assay: TOX21_p53_BLA_p2_ratio: Tox21 HCT-116 p53 Agonism Beta-lactamase Assay, Ratio, Phase 2 (AID 2283592)
In short: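 HCT116 p53-bla; 4000 cells/well; 5 h pre-incubation; cpd in DMSO, 217-fold dilution; 16 h 37C/5% CO2; CCF4-AM 2 h RT; Ex 405, Em 460/530 ratio; DMSO = baseline; positive fitting direction.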

[2] = TOX21_p53_BLA_p3_viability: Viability Assessment in the Tox21 HCT-116 p53 Agonism Beta-lactamase Assay, Phase 3 (AID 2283593);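 also: cells exposed to compound for 16 h before reading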
In short: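 HCT-116 cells (4000/well) rested 5 h at 37C, then got DMSO compounds by pin tool (217-fold dilution) for 16 h at 37C, 5% CO2. After the bla read, CellTiter-Glo was added and luminescence read at 30 min, room temperature.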

[3] = target: Cellular tumor antigen p53 (Homo sapiens) (UniProt P04637); assay: TOX21_p53_BLA_p3_ratio: Tox21 HCT-116 p53 Agonism Beta-lactamase Assay, Ratio, Phase 3 (AID 2283596)
In short: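 HCT116 p53-bla cells (4000/well) given compound in DMSO (217-fold dilution) after 5 h, incubated 16 h at 37C. CCF4-AM substrate 2 h at room temperature; 460/530 nm emission ratio, gain fitted against DMSO.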

[4] = TOX21_p53_BLA_p4_viability: Viability Assessment in the Tox21 HCT-116 p53 Agonism Beta-lactamase Assay, Phase 4 (AID 2283597);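 also: hits lower the luminescence signal meaning cytotoxicity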
In short: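 Cells plated, 5 h pre-incubation; DMSO compounds pinned (217-fold dilution); 16 h, 37C/5% CO2; CCF4-AM 2 h RT; CellTiter-Glo 30 min RT; luminescence read.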

[5] = TOX21_p53_BLA_p5_viability: Viability Assessment in the Tox21 HCT-116 p53 Agonism Beta-lactamase Assay, Phase 5 (AID 2283600)
In short: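 4000 cells/well; 5 h pre-incubation; DMSO compounds pin-transferred, 217-fold dilution; 16 h, 37C/5% CO2; CCF4-AM 2 h RT; CellTiter-Glo 30 min RT; luminescence.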

[6] = target: Cellular tumor antigen p53 (Homo sapiens) (UniProt P04637); assay: TOX21_p53_BLA_p5_ratio: Tox21 HCT-116 p53 Agonism Beta-lactamase Assay, Ratio, Phase 5 (AID 2283599)
In short: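 HCT-116 cells carrying a p53-inducible beta-lactamase reporter were seeded at 4000 cells/well and dosed after 5 h with compound in DMSO (217-fold dilution). After 16 h at 37C, CCF4-AM substrate was added for 2 h, and the 460/530 nm emission ratio was scored as gain-of-signal versus DMSO.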

Chain of Cellular tumor antigen p53 (Homo sapiens) (P04637 whole entry, looked up): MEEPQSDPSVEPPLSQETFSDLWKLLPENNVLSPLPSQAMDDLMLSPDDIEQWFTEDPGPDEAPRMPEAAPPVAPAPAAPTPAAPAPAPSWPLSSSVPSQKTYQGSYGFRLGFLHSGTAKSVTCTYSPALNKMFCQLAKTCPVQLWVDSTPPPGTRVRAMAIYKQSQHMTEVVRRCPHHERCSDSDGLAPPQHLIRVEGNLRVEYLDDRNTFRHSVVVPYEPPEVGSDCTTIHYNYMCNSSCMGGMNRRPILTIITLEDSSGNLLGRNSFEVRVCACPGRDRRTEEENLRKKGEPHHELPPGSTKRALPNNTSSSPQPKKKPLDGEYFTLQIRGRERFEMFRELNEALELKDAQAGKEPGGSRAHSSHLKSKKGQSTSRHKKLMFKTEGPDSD

Row | Structure (SMILES) | outcome [1] | outcome [2] | outcome [3] | outcome [4] | outcome [5] | AC50 [2] | outcome [6]
1 | O=C1C=C2C=C[C@@H]3C[C@@]2(O1)[C@H]1CCCCN31 | inactive | inactive | inactive | inactive | inactive | – | –
2 | CN(C)[C@H](Cc1ccccc1)c1ccccc1 | inactive | – | inactive | – | inactive | 37.9 µM (active) | inactive
